Results reported in ChEMBL document CHEMBL3988442, “University of Dundee, Small-Polar-MMV Screening Library” (2021).
The campaign covered roughly 53,000 compounds. About 900 (1.7%) showed an effect of 50% or more. The entries come from a sample that favours strong results as a whole.

The compounds below were run on Mycobacterium tuberculosis (assay: Cornell - Phenotypic assay to identify agents that inhibit growth of Mycobacterium tuberculosis). Conditions: 10 mM as filed; unlikely as a test dose.
Format: functional
Set-up: scale not given: direction of the effect not stated beside the values

SMILES	Percent Effect
Cc1csc(Nc2cc(C3CN(c4ccncn4)C3)nc(C)n2)n1	23.54%
CN(C)[C@@H]1CN(Cc2ccccc2O)C[C@H]1c1cn(C)c2ccccc12.Cl	107.3%
COCCOc1ccc(Cl)c(C(=O)N2CCN(CCO)CC2)n1	-16.9%
CS(=O)(=O)N1CCCC12CCCN(S(=O)(=O)c1ccc(F)cc1)C2 (stereo unspecified)	-19.89%
CCN1CCN(C(C)(C)CNc2nc(C)cc(C3CCC3)n2)CC1	8.458%
Cc1cc(-c2cnc(N3CCCC3)nc2C(C)C)on1	-0.9341%
COCCN(Cc1ccco1)Cc1nc(-c2ccsc2)no1	-23.17%
COc1ccc2c(c1)CC(C1CCOCC1)N(C(=O)c1ccnn1C)C2 (stereo unspecified)	13.18%
CCCc1nc2c(c(C)c(C)n2Cc2cccnc2)c(N)c1CC	0.8008%
COCCC(=O)N1CCCC([C@@H]2C[C@H](C(F)F)n3ncnc3N2)C1 (stereo partly specified)	3.93%
CSc1nccc(-c2cccc(-c3ccn(CC4COCCO4)n3)c2)n1 (stereo unspecified)	71.9%
CCC(C(=O)N(C)C)n1ccc2ncccc2c1=O (stereo unspecified)	6.503%
COc1cccc(C2C3=C(COC3=O)Nc3[nH]nc(C)c32)c1O (stereo unspecified)	-49.1%
COC(=O)C(NC(=O)c1ccco1)c1cc(F)ccc1F (stereo unspecified)	104.5%
CCn1cnnc1C1CCN(C(=O)c2ccc(OC(C)C)nc2)CC1	22.89%
Cc1nc(C)n(CC2CCCCN2CC(=O)NCc2ccccn2)n1 (stereo unspecified)	18.51%
O=C(c1ccc(O)c(Cl)c1)N1CCN(c2nccs2)CC1	19.4%
CCCN1C(=O)CC(N2CCN(c3ccc(F)cc3)CC2)C1=O (stereo unspecified)	-5.623%
Cc1cnc(CN(Cc2ccccc2)CC(O)c2cccs2)cn1 (stereo unspecified)	-16.83%

SMILES	Percent Effect
COc1ccc(Oc2cncc(C3CCCN3C(C)=O)n2)cc1 (stereo unspecified)	-6.062%
CCc1ncc(CN2C[C@@H]3C[C@@H](O)CN3C[C@@H]2Cc2ccccc2)cn1	42.85%
NCc1cn(-c2ccccc2C(=O)NCc2ccccc2Cl)cn1	-8.218%
Cc1nn(C)c2nc(-c3ccccn3)nc(NCCCOC(C)C)c12	64.07%
Cc1nnc(CN(Cc2ccc3c(c2)OCO3)C2CCC(C)CC2)o1 (stereo unspecified)	50.97%
COc1cccc(/C=C/CCN2CCC(C(=O)N3CCCC3)CC2)c1	9.134%
CCN(CCCNC(=O)Nc1ccccc1C(C)C)S(C)(=O)=O	-25.97%
CC(C)N(C)S(=O)(=O)N(Cc1cccs1)Cc1cccs1	53.57%
COc1ccc(OC2CCN(c3ccncc3)CC2)cc1	27.59%
COc1ccc(-c2nc(CCNCc3ccncc3)co2)cc1	44.79%
O=C(c1cc(COc2ccc3c(c2)OCO3)[nH]n1)N1CCCCO1	15.85%
O=C(COc1coc(CN2CCCCCC2)cc1=O)c1ccccc1	-10.82%
Cc1cc(OCC(=O)NS(=O)(=O)c2c(C)noc2C)ccc1Cl	39.96%
c1cc(CN2CCCCC2c2ccc(Nc3cnccn3)nc2)ccn1 (stereo unspecified)	73.82%
Cc1cccnc1CN(C)C(C(=O)O)c1ccc(C(C)(C)C#N)cc1 (stereo unspecified)	37.7%
O=C(C1CC1)N1CCC2(CCCN2Cc2ccc(F)cc2)CC1.O=C(O)C(F)(F)F	3.548%
CC(=O)Nc1nc(C(=O)NC(C)c2cccnc2)cs1 (stereo unspecified)	-20.46%
CS(=O)(=O)N1CC[C@]2(O)CCN(CCCC(=O)c3ccccc3)C[C@@H]2C1	2.425%
COc1cc(N2C[C@@H]3COC[C@]3(COc3cccnc3)C2)ncn1.O=C(O)C(F)(F)F.O=C(O)C(F)(F)F	-11.05%

SMILES	Percent Effect
CN(C)CC(=O)N1CCN(C(=O)c2cccc3[nH]ncc23)CC1	11.64%
CNc1oc(-c2ccc(S(=O)(=O)N(C)C)o2)nc1C#N	17.81%
COCCCN(Cc1ccccn1)S(=O)(=O)c1ccc(OC)cc1	-5.527%
Cc1nc(C2CCCNC2)nc2c1CCCN2Cc1ccccn1.Cl.Cl (stereo unspecified)	10.21%
CC(=O)c1ccc(NC(=O)NCc2cccc(N(C)C)n2)cc1C	76.43%
CCS(=O)(=O)Nc1ccn(Cc2cccc(F)c2)n1	-38.51%
CC(Cn1cccn1)NCc1csc(-c2ccc3c(c2)OCO3)n1 (stereo unspecified)	59.29%
Cc1cccc(CN2C[C@@H]3CN(C(=O)C4CCOC4)C[C@@H]3C2=O)c1 (stereo partly specified)	4.733%
Cc1noc(NC(=O)c2ccc(OC(F)(F)F)cc2)n1	104.6%
O=C(NCC(O)c1ccsc1)c1sccc1OC(F)F (stereo unspecified)	14.09%
CO[C@@H]1CCN(Cc2ccccn2)[C@@H]2CN(Cc3ccco3)C[C@@H]21.O=C(O)C(F)(F)F.O=C(O)C(F)(F)F.O=C(O)C(F)(F)F	-14.11%
COc1ccc(Cl)cc1CCNC(=O)NCc1ncnn1C	19.31%
CC(C)c1cc(N2CCC(CCC(=O)NC3CC3)CC2)n2nccc2n1	19.75%
CO[C@H]1CN(c2ccccc2)S(=O)(=O)[C@@]12CCN(Cc1ccccc1)C2	6.335%
O=S(=O)(c1ccccc1)N1CCC2(CCCN2Cc2cccc(F)c2)C1 (stereo unspecified)	5.302%
COCc1cc(CNCc2c(C)n(CC(N)=O)c3ccccc23)n[nH]1	35.48%
Cc1nn(C)c(C)c1-c1ccc(=O)n(C(C)C(=O)NC2CC2)n1 (stereo unspecified)	11.69%
Cc1ncc2c(n1)C1(CCN(C(=O)C(C)C)CC1)OCC2.Cl	54.97%
